In PubChem BioAssay:
Measured potencies and affinities stand elsewhere. Unmarked numbers belong to inactive results. The rule behind the calls is not given here.

experiment: A549 cell cytotoxicity, dose response, cytotoxicity control, plate reader, cherry-pick, antagonist series (AID 743412); settings: series mostly up to 26 µM; activity change, negative = cytotoxicity: at the top concentration
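Note: 0% = neutral control wells and -100% = positive control wells.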

| Structure (SMILES) | activity change, negative = cytotoxicity |
| --- | --- |
| Cc1ccc(CNS(=O)(=O)c2ccc3c(c2)CCN3C(=O)CCCC(=O)O)cc1 | 1.6% |
| Cc1noc2ncnc(Sc3ccc(Br)cc3)c12 | -14.9% |
| Cc1ccc(S(=O)(=O)N2CCCc3nc(-c4ccc(F)cc4)ccc32)cc1 | 0.112% [at 12 µM] |

experiment: toxicity toward HepG2 liver cells – cell-based, plate reader, cherry-pick, antagonist series, cytotoxicity control, dose response (AID 743416); settings: series mostly up to 26 µM; activity change, negative = cytotoxicity: at the top concentration

| Structure (SMILES) | activity change, negative = cytotoxicity |
| --- | --- |
| COc1ccc(S(=O)(=O)Nc2ccc3c(c2)C(=O)N([C@@H](C)CO)C[C@@H](C)[C@H](CN(C)C(=O)Nc2cccc4ccccc24)OCCCC[C@H](C)O3)cc1 | 3.69% |
| Nc1nccc(-c2cc(-c3ccc(Cl)cc3Cl)no2)n1 | -15.6% |
| Cc1ccc(C#N)c(SCc2nnc(-c3ccc(Cl)cc3)o2)n1 | -88.7% |
| COc1ccc(-c2cc(C(=O)Nc3cccc(O)c3)no2)cc1 | 2.72% |
| CCCCNc1c(-c2cccc(-c3cc(C(C)=O)cs3)c2)nc2ccc(C)cn12 | 6.59% |
| Cc1ccnc(NC(=O)CCC(=O)c2cccs2)c1 | -2.27% |
| COc1ccc(-n2ncc3c(N(C)C4CCCCC4)ncnc32)cc1 | -5.47% |
| COc1ccc(Nc2ncc(F)c(N3CCOCC3)n2)cc1 | -9.75% |
| COc1cc(SC)ccc1C(=O)Nc1nc(C)cs1 | 5.63% |
| Cc1ccc(S(=O)(=O)Nc2ccc3c(c2)CC(=O)N([C@H](C)CO)C[C@H](C)[C@H](CN(C)Cc2ccc(Cl)c(Cl)c2)O3)cc1 | -10.5% [at 23.5 µM] |
| CCOc1ccc(-c2cnc3ccccc3n2)cc1 | 3.49% |
| Cc1ccccc1C(=O)Nc1ccc2c(c1)OCCO2 | -9.68% |
| CC1CCCN(c2ncnc3c2cnn3-c2ccc(Cl)cc2)C1 (stereo not given) | 77.2% |
| Cc1ccc(-n2[nH]c(=O)c(-c3ccccn3)c2C)cc1 | -8.38% |
| CCOc1ccc(C(=O)Nc2nnc(SCC(=O)NCC3CCCO3)s2)cc1 (stereo not given) | 32.3% |
| CO[C@@H]1CN(C)C(=O)c2cc(NC(C)=O)ccc2OC[C@@H](C)N(Cc2ccc(F)cc2)C[C@@H]1C | 3.39% [at 23.5 µM] |
| O=C(Nc1ccc(-c2nc3cccnc3s2)cc1)C1CCCO1 (stereo not given) | -1.84% |
| CSc1nnc(NC(=O)c2ccc3c(c2)OCO3)s1 | -8.43% |
| CN(C(=O)COC(=O)c1nc(Cl)c(Cl)c(Cl)c1Cl)C1CCS(=O)(=O)C1 (stereo not given) | -1.9% |

| Structure (SMILES) | activity change, negative = cytotoxicity |
| --- | --- |
| O=C(NCCc1ccc(Cl)cc1)c1ccc2c(c1)OCCO2 | 0.76% |
| O=C(COC(=O)c1ccccc1C(=O)c1ccc(Cl)c([N+](=O)[O-])c1)NC1CC1 | -22% |
| COc1cccc(NC(=O)Nc2cccc(C(=O)O)c2)c1 | -0.858% |
| C[C@H](CO)N1C[C@H](C)[C@H](CN(C)C(=O)Nc2cccc3ccccc23)OCCCC[C@H](C)Oc2ccc(NC(=O)CCC(F)(F)F)cc2C1=O | -24.7% |
| C[C@H]1CCCCO[C@@H](CN(C)C(=O)Nc2ccc(F)cc2)[C@@H](C)CN([C@@H](C)CO)C(=O)c2cc(NC(=O)C3CCCCC3)ccc2O1 | 21% [at 23.5 µM] |
| COc1ccc(-n2cc(C(=O)c3ccccc3O)cn2)cc1 | -1.9% |
| Cc1ccccc1-c1ccc([C@H]2[C@@H](CO)N3CCCCN(S(=O)(=O)c4ccc(F)cc4)C[C@@H]23)cc1 | 27.6% [at 12 µM] |
| Cc1ccc(C(=O)Nc2ccc3c(c2)OCCO3)cc1 | -6.32% |
| COC(=O)c1ccc2nc(-c3ccc4c(c3)OCO4)cn2c1 | -13.6% |
| Cc1ccc(Nc2nc3ccccc3s2)c(C)c1 | 3.76% |
| COc1ccccc1N(Cc1ccccc1)S(=O)(=O)c1cccc(C(=O)Nc2cc(C)ccn2)c1 | -2.36% |
| CC(=O)c1ccc(NC(=O)c2noc3c2CCC3)cc1 | -3.44% |
| Nc1ccc(-c2nc3ccc(N)cc3s2)cc1 | -15.1% |
| Clc1ccc(-c2cc(-c3ccccn3)on2)c(Cl)c1 | -5.66% |
| CN(C)c1cccc(C(=O)Nc2nc3ccccc3[nH]2)c1 | -25.3% |
| O=C(Nc1ccc(N2CCOCC2)cc1)c1cnccn1 | -1.59% |
| COCCn1c(C)cc(C(=O)CSc2nnc3ccccn23)c1C | 3.49% |
| Cc1ccc(S(=O)(=O)N(C)C[C@H]2Oc3c(cccc3N(C)C)C(=O)N([C@@H](C)CO)C[C@@H]2C)cc1 | 9.89% |
